Screening data as filed in PubChem.
Only a selection was taken, and hits are over-represented in it overall.
Tg IFNy HTS: inhibitors of Toxoplasma gondii growth with IFN-gamma | Toxoplasma gondii growth in IFN-gamma-treated host cells; stronger effect = lower value | activity change, negative = inhibition, % (concentration not given with the values) | 69,000 tested, 3.8% active | AID 1259416; in the data active = activity change below about -70%, passing the limit was not always enough;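 also: host cells are HeLa cells infected with Toxoplasma gondii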
Active calls of the source: *; ! = repeats disagree.

For Cc1ccc(NC(=O)C(=O)NCCc2csc(-c3ccc(F)cc3)n2)cc1Cl the results were Tg IFNy HTS 25.
Screening CC(Cc1ccc2c(c1)OCO2)c1nccn1CCN1CCCOC1=O (centres undefined) returned Tg IFNy HTS 1.
Nc1nnc(Sc2ncc([N+](=O)[O-])s2)s1 was read as Tg IFNy HTS 12.
CCOc1ccc(-c2nc(Cn3c(=O)c4cccnc4n(-c4ccccc4OC)c3=O)c(C)o2)cc1 was read as Tg IFNy HTS 15.
`COc1cccc(Oc2ccc(-n3cnnc3)cn2)c1` gave Tg IFNy HTS 47.
Screening CN(Cc1n[nH]c(=O)n1CC1CCCCC1)S(C)(=O)=O returned Tg IFNy HTS 5.
COCC(=O)N1Cc2nccn2CC(Cn2ncccc2=O)C1 (centres undefined) was read as Tg IFNy HTS 3.
For CCc1ccccc1S(=O)(=O)N1CCc2nc(CNC(=O)C3CCC3)n(C)c2C1 the results were Tg IFNy HTS -84*.
Screening CNC(=S)N1N=C(c2c(-c3ccccc3)c3cc(Cl)ccc3[nH]c2=O)CC1c1ccccc1 (centres undefined) returned Tg IFNy HTS 156.
COc1ccc(OC)c(NC(=O)C2=C(C)C(=O)OC23CCN(C(C)=O)CC3)c1 was read as Tg IFNy HTS 214.
`COc1ccccc1C(=O)Nc1ccc2c3c(cccc13)CC2` gave Tg IFNy HTS -102*.
Screening COc1cc([C@@H]2c3cc4c(cc3C(OC3OC5COC(C)OC5C(O)C3O)C3OCC(=O)[C@@H]32)OCO4)cc(OC)c1O (some centres undefined) returned Tg IFNy HTS -81*.
Screening Clc1ccc(CSCCc2nc(-c3cccnc3)no2)cc1Cl returned Tg IFNy HTS 37.
CNc1ncc(-c2ccc(CO)cc2)c(-c2ccc(C)cc2)n1 was read as Tg IFNy HTS -14.
O=S1(=O)c2ccccc2C2(CCN(CC3CC3)C2)N1Cc1ccc(F)cc1 (centres undefined) was read as Tg IFNy HTS -47.
Screening Cn1c(SCc2ccccc2)nnc1-c1ccc(C(C)(C)C)cc1 returned Tg IFNy HTS 1.
For COC(=O)[C@@H]1Cc2c([nH]c3ccccc23)CN1C(=O)c1cc(C)nc(C)n1 the results were Tg IFNy HTS -72*.
`O=C(CN1C(=O)c2ccccc2C1=O)NCCc1csc(-c2cccc(F)c2)n1` gave Tg IFNy HTS 33.
For Cc1ccc2nc(CN(C)Cc3ccc(S(C)(=O)=O)cc3)[nH]c2c1 the results were Tg IFNy HTS -34.
`Cc1cc(F)c(Nc2ncnc3cc(OCc4ccccc4)ccc23)cc1O` gave Tg IFNy HTS -77*.
`c1cc2c3c(c1)c1c(n3CCNC2)CCCC1` gave Tg IFNy HTS 16.
For CC(C)Oc1ncnc2c1CCN(C(=O)c1cscn1)CC2 the results were Tg IFNy HTS -7.
Screening COc1ccccc1C(=O)Nc1cc2cc(Br)ccc2oc1=O returned Tg IFNy HTS 13.
`C#CC1(OCC(O)CN2CCN(c3ccccc3OC)CC2)CCCCC1` (centres undefined) gave Tg IFNy HTS 18.
CCOC(=O)CSc1nc(NCc2ccc(OC)cc2)c2ccccc2n1 was read as Tg IFNy HTS -9.
`COC(=O)c1ccc2nc(N)sc2c1` gave Tg IFNy HTS -28.
For Cc1occc1C(=O)N1CCC2(CC(Nc3cccc(C#N)n3)CO2)C1 (centres undefined) the results were Tg IFNy HTS -98*.
For COc1ccc(-c2nc(-c3noc4ccc(C(=O)C5CC5)cc34)cs2)cc1 the results were Tg IFNy HTS -2.
`COc1cccc2c(=O)c(C(=O)NCc3cccnc3)c[nH]c12` gave Tg IFNy HTS -8.
Screening COc1ccc(S(=O)(=O)N2CCC(c3nc(C(=O)N(C)C)c(C)o3)CC2)cc1 returned Tg IFNy HTS -5.
`CCOC(=O)c1nc(Nc2cc(C)c(Cl)cc2OC)c2ccccc2n1` gave Tg IFNy HTS -43.
Screening CCOc1ccc2oc(=O)cc(CN3CCN(Cc4nc(-c5cccc(Cl)c5)oc4C)CC3)c2c1 returned Tg IFNy HTS 11.
Screening Cc1cc(C)cc(NC(=O)C(=O)NCCc2csc(-c3ccc(F)cc3)n2)c1 returned Tg IFNy HTS -93*.
For CCN(C)S(=O)(=O)NCCC1CN(Cc2ccco2)CCO1 (centres undefined) the results were Tg IFNy HTS 6.
Screening Cc1nc(CCNc2nc(-c3cccnc3)nc3c2CCNC3)sc1C returned Tg IFNy HTS 136.
Screening C[C@H](CO)N1C[C@H](C)[C@H](CN(C)Cc2cccc(C(F)(F)F)c2)OCc2cnnn2CCCC1=O returned Tg IFNy HTS 179.
Screening COc1cccc(N(Cc2nc(-c3ccccc3)oc2C)S(=O)(=O)c2ccccc2)c1 returned Tg IFNy HTS -50.
Screening C=CCN1C(=O)CC2(CCN(C(=O)c3cc(C)[nH]n3)CC2)c2ccccc21 returned Tg IFNy HTS -8.
For Nc1ccccc1NC(=O)c1ccc(CNc2nccc(-c3cccnc3)n2)cc1 the results were Tg IFNy HTS -79*!.
C[C@@H]1CCCCO[C@@H](CN(C)S(=O)(=O)c2ccccc2)[C@H](C)CN([C@@H](C)CO)C(=O)c2cc(NC(=O)Nc3ccc4c(c3)OCO4)ccc2O1 was read as Tg IFNy HTS 121.
